Results on 8 molecules are retold here after PubChem BioAssay (EPA / NIEHS).

Calls of active or inactive are those of the source. The calls were made as follows: active = hit-call score of the fitted dose curve at least 0.9, where 1 is the maximum; inactive = score below 0.9.

Read-out in test [1]: Tumor necrosis factor receptor superfamily member 6 (Homo sapiens) (UniProt P25445)
Description: LTEA_HepaRG_FAS: Life Technologies and Expression Analysis (LTEA) Assay for Fas cell surface death receptor (FAS) using HepaRG (AID 2283447). Particulars: mRNA level, 48 h; actives raise or lower the signal. The gist of the method: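 Differentiated HepaRG cells in serum-free induction medium were exposed 48 h to 8 half-log concentrations up to 100 uM in 0.5% DMSO, in duplicate. FAS mRNA was measured by qRT-PCR normalised to ACTB, GAPDH and POLR2A; bidirectional fit versus DMSO.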

Read-out in test [2]: Fatty acid synthase (Homo sapiens) (UniProt P49327)
Description: LTEA_HepaRG_FASN: Life Technologies and Expression Analysis (LTEA) Assay for Fatty Acid Synthase (FASN) using HepaRG (AID 2283448). Conditions: mRNA level, 48 h; actives raise or lower the signal. Summed up:
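Differentiated human HepaRG cells were exposed for 48 h in serum-free induction medium to eight half-log concentrations up to 100 uM in 0.5% DMSO, in duplicate. FASN mRNA was quantified by TaqMan qRT-PCR, normalized to ACTB/GAPDH/POLR2A, and fitted bidirectionally against DMSO.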

Read-out in test [3]: Cyclin D2 (CCND2), CCND2 (gene 894)
Description: LTEA_HepaRG_CCND2: Life Technologies and Expression Analysis (LTEA) Assay for Cyclin D2 (CCND2) using HepaRG (AID 2283449).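 Also: CCND2 transcript measured by TaqMan qRT-PCR and normalised to three housekeeping genes.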 Particulars: mRNA level, 48 h; actives raise or lower the signal. The gist of the method: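 Chemicals in 0.5% DMSO, eight half-log concentrations from 100 uM top, were applied in duplicate for 48 h to human HepaRG cells in serum-free induction medium. CCND2 mRNA by TaqMan qRT-PCR, normalised to ACTB/GAPDH/POLR2A; bidirectional fit versus DMSO.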

Read-out in test [4]: Cyclin Dependent Kinase Inhibitor 1A (CDKN1A), CDKN1A (gene 1026)
Description: LTEA_HepaRG_CDKN1A: Life Technologies and Expression Analysis (LTEA) Assay for Cyclin Dependent Kinase Inhibitor 1A (CDKN1A) using HepaRG (AID 2283450). Conditions: mRNA level, 48 h; actives raise or lower the signal. The gist of the method: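 HepaRG, 48 h dosing, 8-pt half-log series from 100 uM top, 0.5% DMSO vehicle, duplicates. Readout: TaqMan qRT-PCR of CDKN1A transcript, housekeeping-normalized (ACTB, GAPDH, POLR2A). Up/down curve fit relative to DMSO.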

Read-out in test [5]: Cyclin D1 (CCND1), CCND1 (gene 595)
Description: LTEA_HepaRG_CCND1: Life Technologies and Expression Analysis (LTEA) Assay for Cyclin D1 (CCND1) using HepaRG (AID 2283451). Particulars: mRNA level, 48 h; actives raise or lower the signal. The gist of the method:
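qRT-PCR (Fluidigm 96.96 array) read-out of transcript level, housekeeping-normalized (ACTB/GAPDH/POLR2A). HepaRG cells, 48 h chemical exposure, 8-point half-log series from 100 uM, 0.5% DMSO vehicle; gain or loss relative to DMSO baseline.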

Read-out in test [6]: catalase (CAT), CAT (gene 847)
Description: LTEA_HepaRG_CAT: Life Technologies and Expression Analysis (LTEA) Assay for catalase (CAT) using HepaRG (AID 2283452). Conditions: mRNA level, 48 h; actives raise or lower the signal. Summed up: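 HepaRG cells in serum-free induction medium, 0.5% DMSO vehicle, exposed 48 h in duplicate over 8 half-log concentrations from 100 uM. CAT mRNA measured by qRT-PCR, normalized to ACTB, GAPDH, POLR2A; bidirectional fit versus DMSO.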

Read-out in test [7]: flavin-containing dimethylaniline monooxygenases 3 (FMO3), FMO3 (gene 2328)
Put plainly: LTEA_HepaRG_FMO3: Life Technologies and Expression Analysis (LTEA) Assay for flavin-containing dimethylaniline monooxygenases 3 (FMO3) using HepaRG (AID 2283453).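 As to AC50: FMO3 transcript by TaqMan qRT-PCR normalized to ACTB GAPDH and POLR2A.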 Particulars: mRNA level, 48 h; actives raise or lower the signal. Summed up:
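HepaRG, 48 h exposure, 8-pt half-log series from 100 uM, 0.5% DMSO vehicle, duplicates; FMO3 transcript by Fluidigm TaqMan qRT-PCR, housekeeping-normalized; gain/loss fit vs DMSO.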

Read-out in test [8]: Cytochrome P450 (CYP1A1), CYP1A1 (gene 1543)
Put plainly: LTEA_HepaRG_CYP1A1: Life Technologies and Expression Analysis (LTEA) Assay for Cytochrome P450 (CYP1A1) using HepaRG (AID 2283454). Particulars: mRNA level, 48 h; actives raise or lower the signal. The gist of the method: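 qRT-PCR read-out: CYP1A1 transcript normalized to three housekeeping genes, fitted bidirectionally against 0.5% DMSO vehicle baseline. Human HepaRG cells, 48 h chemical exposure, 8-point half-log series topping at 100 uM.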

Read-out in test [9]: CFLAR gene, CFLAR (gene 8837)
Description: LTEA_HepaRG_CFLAR: Life Technologies and Expression Analysis (LTEA) Assay for CFLAR gene using HepaRG (AID 2283455). Particulars: mRNA level, 48 h; actives raise or lower the signal. The gist of the method:
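Differentiated HepaRG cells in serum-free induction medium were exposed 48 h in duplicate to eight half-log concentrations up to 100 uM in 0.5% DMSO; mRNA measured by TaqMan qRT-PCR, normalized to ACTB, GAPDH, POLR2A; bidirectional fitting versus DMSO.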

Read-out in test [10]: Forkhead box O1 (FOXO1), FOXO1 (gene 2308)
Description: LTEA_HepaRG_FOXO1: Life Technologies and Expression Analysis (LTEA) Assay for Forkhead box O1 (FOXO1) using HepaRG (AID 2283456). Particulars: mRNA level, 48 h; actives raise or lower the signal. The gist of the method: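 Differentiated HepaRG cells, in serum-free induction medium with 0.5% DMSO, exposed 48 h in duplicate to 8-point half-log series from 100 uM. FOXO1 mRNA measured by TaqMan qRT-PCR, normalized to ACTB, GAPDH, POLR2A; bidirectional fit versus DMSO.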

A short description of test [11]: CEETOX_H295R_11DCORT: CeeTox H295R High-throughput Steroidogenesis Assay for 11-Deoxycortisol (11DCORT) (AID 2283432).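 As to AC50: 11-deoxycortisol secreted into the medium measured by LC-MS/MS.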 Particulars: actives raise or lower the signal. The gist of the method: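 H295R cells prestimulated 48 h with 10 uM forskolin, then exposed 48 h to chemical in 0.1% DMSO. 11-Deoxycortisol in medium quantified by HPLC-MS/MS after MTBE extraction; bidirectional fit versus DMSO. MTT viability read in same wells.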

A short description of test [12]: CEETOX_H295R_OHPREG: CeeTox H295R High-throughput Steroidogenesis Assay for OH-Pregnenolone (OHPREG) (AID 2283434). Particulars: actives raise or lower the signal. Summed up:
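H295R cells pre-stimulated 48 h with 10 uM forskolin, then exposed 48 h to chemical in 0.1% DMSO. 17alpha-hydroxypregnenolone in medium quantified by MTBE extraction and HPLC-MS/MS; bidirectional fit versus DMSO, viability checked by MTT.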

Test [13] in a line: CEETOX_H295R_CORTIC: CeeTox H295R High-throughput Steroidogenesis Assay for Corticosterone (CORTIC) (AID 2283437).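 Also: corticosterone secreted into medium quantified by mass spectrometry.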 Particulars: actives raise or lower the signal. The gist of the method: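 H295R adrenal cells prestimulated 48 hours with 10 uM forskolin, then exposed 48 hours to chemical in 0.1% DMSO. Corticosterone in medium measured by HPLC-MS/MS after MTBE extraction; MTT viability in the same wells; bidirectional fit versus DMSO.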

Test [14] is described as follows: CEETOX_H295R_CORTISOL: CeeTox H295R High-throughput Steroidogenesis Assay for Cortisol (AID 2283438).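 Also: cortisol secreted into medium quantified by LC-MS/MS.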 Conditions: actives raise or lower the signal. Summed up: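 H295R human adrenal cells were prestimulated 48 h with 10 uM forskolin, then exposed 48 h to test chemical (0.1% DMSO final). Medium cortisol was quantified by HPLC-MS/MS after MTBE extraction; bidirectional fitting relative to DMSO baseline.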

Test [15] in a line: CEETOX_H295R_DOC: CeeTox H295R High-throughput Steroidogenesis Assay for DOC (AID 2283439). Conditions: actives raise or lower the signal. Summed up: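 H295R adrenal cells prestimulated 48 h with 10 uM forskolin, then exposed 48 h to test chemical (0.1% DMSO final). Medium 11-deoxycorticosterone extracted with MTBE, quantified by HPLC-MS/MS; bidirectional fit versus DMSO baseline; MTT viability in same wells.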

Test [16] in a line: CEETOX_H295R_PROG: CeeTox H295R High-throughput Steroidogenesis Assay for Progesterone (PROG) (AID 2283442).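 As to AC50: human H295R adrenal cells primed with 10 µM forskolin before dosing.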 Particulars: actives raise or lower the signal. Summed up: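 Progesterone read-out: HPLC-MS/MS on MTBE extracts of conditioned medium after 48 h chemical exposure of forskolin-primed (10 uM, 48 h) H295R cells. Gain or loss of signal was fitted relative to DMSO baseline.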

A short description of test [17]: CEETOX_H295R_ESTRADIOL: CeeTox H295R High-throughput Steroidogenesis Assay for Estradiol (AID 2283440).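 Also: estradiol secreted into medium quantified by LC-MS/MS after dansyl derivatisation.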 Conditions: actives raise or lower the signal. The gist of the method: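 H295R, 48 h forskolin (10 uM) prestim → 48 h compound, 0.1% DMSO final. Estradiol in medium: MTBE extraction, dansyl chloride derivatization, LC-MS/MS. Fit bidirectional vs DMSO baseline; MTT viability in same wells.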

The nature of test [18]: CEETOX_H295R_ESTRONE: CeeTox H295R High-throughput Steroidogenesis Assay for Estrone (AID 2283441).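 Also: estrone secreted into medium measured by LC-MS/MS after dansyl derivatization.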 Particulars: actives raise or lower the signal. The gist of the method: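 H295R cells; 48 h forskolin (10 uM) prestimulation; 48 h compound exposure, 0.1% DMSO final. Medium estrone: MTBE extraction, dansyl derivatization, HPLC-MS/MS. Bidirectional fit vs DMSO.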

Fatty acid synthase (Homo sapiens), sequence (P49327 whole entry, looked up): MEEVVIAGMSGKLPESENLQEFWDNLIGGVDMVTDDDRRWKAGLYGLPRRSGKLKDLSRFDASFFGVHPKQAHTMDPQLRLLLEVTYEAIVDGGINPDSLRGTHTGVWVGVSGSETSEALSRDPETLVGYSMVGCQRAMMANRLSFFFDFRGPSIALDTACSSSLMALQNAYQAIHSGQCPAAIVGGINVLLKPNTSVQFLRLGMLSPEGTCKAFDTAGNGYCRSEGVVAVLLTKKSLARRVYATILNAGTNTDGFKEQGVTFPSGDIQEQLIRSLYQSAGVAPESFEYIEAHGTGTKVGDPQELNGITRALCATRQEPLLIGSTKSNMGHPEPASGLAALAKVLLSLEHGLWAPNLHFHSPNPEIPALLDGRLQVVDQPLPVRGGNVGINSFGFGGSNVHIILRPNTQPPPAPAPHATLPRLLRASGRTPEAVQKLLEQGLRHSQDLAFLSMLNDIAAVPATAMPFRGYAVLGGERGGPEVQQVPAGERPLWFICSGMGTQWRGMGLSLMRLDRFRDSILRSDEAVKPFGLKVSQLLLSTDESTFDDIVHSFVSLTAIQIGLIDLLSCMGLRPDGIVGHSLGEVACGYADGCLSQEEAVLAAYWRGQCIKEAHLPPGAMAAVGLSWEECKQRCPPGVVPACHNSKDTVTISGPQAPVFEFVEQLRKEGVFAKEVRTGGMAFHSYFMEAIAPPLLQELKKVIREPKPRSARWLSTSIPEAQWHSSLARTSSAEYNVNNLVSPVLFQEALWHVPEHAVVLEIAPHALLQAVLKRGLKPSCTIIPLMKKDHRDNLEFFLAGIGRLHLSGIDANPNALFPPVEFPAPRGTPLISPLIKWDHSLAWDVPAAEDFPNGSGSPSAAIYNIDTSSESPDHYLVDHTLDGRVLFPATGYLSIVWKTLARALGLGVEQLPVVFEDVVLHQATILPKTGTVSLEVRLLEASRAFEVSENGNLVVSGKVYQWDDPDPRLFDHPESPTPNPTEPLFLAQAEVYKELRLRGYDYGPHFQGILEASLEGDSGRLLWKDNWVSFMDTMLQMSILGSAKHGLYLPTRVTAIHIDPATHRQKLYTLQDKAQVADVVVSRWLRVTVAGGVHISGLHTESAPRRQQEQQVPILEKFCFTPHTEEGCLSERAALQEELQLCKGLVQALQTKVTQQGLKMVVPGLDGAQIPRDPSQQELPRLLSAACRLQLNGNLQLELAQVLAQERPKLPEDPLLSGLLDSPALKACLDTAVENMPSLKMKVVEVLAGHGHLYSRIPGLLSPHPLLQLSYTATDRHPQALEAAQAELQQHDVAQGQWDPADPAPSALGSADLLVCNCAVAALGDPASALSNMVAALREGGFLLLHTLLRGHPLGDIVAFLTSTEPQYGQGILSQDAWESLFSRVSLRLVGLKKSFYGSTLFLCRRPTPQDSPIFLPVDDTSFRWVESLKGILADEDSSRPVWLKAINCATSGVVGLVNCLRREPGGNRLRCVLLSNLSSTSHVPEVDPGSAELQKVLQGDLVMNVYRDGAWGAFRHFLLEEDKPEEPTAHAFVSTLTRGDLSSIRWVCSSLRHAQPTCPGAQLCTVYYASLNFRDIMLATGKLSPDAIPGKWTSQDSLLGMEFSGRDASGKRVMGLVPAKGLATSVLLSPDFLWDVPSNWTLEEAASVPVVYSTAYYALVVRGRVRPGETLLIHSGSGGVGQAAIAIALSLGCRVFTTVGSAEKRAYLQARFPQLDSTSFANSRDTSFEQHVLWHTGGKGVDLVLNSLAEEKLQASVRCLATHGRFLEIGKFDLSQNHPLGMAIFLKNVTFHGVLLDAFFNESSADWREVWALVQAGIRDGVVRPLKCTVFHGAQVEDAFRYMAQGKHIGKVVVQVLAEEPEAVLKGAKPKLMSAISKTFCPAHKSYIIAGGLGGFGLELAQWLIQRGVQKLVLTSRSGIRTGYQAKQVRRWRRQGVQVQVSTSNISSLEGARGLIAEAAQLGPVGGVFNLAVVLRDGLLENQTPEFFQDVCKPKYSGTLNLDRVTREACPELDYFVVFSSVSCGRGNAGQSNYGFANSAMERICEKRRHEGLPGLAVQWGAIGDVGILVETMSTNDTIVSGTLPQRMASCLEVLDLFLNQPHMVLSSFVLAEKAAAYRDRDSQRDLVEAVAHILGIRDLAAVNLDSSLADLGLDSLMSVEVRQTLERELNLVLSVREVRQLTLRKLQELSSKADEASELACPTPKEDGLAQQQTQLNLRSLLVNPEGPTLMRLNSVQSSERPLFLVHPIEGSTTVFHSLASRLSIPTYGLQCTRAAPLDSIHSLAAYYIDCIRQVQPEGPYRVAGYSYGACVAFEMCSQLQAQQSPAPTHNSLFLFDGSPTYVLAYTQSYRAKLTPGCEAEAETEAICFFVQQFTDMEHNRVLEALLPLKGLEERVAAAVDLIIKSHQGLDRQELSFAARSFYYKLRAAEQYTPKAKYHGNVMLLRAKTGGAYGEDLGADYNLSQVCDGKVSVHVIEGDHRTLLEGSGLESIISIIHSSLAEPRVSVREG

Regarding `CCCCOC(=O)c1ccccc1`, the molecule was called inactive in test [1], in test [2], in test [3], in test [4], in test [5] and in test [6]. The outcome in [7], in test [8], in test [9] and in test [10] was inactive.

With `Nc1ccn([C@@H]2O[C@H](CO)[C@@H](O)[C@@H]2O)c(=O)n1`, the molecule was classed as inactive in [11], in [12], in test [13], in test [14], in [15] and in test [16]. Moreover, the result in test [1], in test [2], in test [3], in test [4], in test [5] and in test [6] was inactive. Also, the outcome in [7], in test [9] and in [10] was inactive. Further, the AC50 in test [8] was 77.3 µM (active).

In the case of `CC[C@H](C)C(=O)O[C@H]1C[C@H](O)C=C2C=C[C@H](C)[C@H](CC[C@@H](O)C[C@@H](O)CC(=O)O)[C@H]21`, the AC50 was 5.33 µM (active) in test [11]; 1.06 µM (active) in [12]; 6.77 µM (active) in [13]; 2.7 µM (active) in test [15]; 949 nM (active) in test [16]; 3.08 µM (active) in test [2]. Besides, in test [8], the half-maximal activity concentration (AC50) is 9.15 µM (active). Further, the molecule was classed as inactive in test [14], in [17], in [18], in [1], in test [3] and in test [4]. Moreover, the call in test [5], in test [6], in test [7], in test [9] and in test [10] was inactive.

As for `C[C@@H](Oc1ccc(CNC(=O)c2cccnc2Oc2ccc3c(c2)OCO3)c(F)c1)C(=O)O`, the molecule was called inactive in test [11], in test [12], in test [13], in test [14], in test [15] and in test [17]. The call in test [16], in [1], in test [2], in test [3], in test [4] and in test [5] was inactive. Moreover, the molecule was called inactive in [6], in test [7], in test [8], in test [9] and in [10]. Also, the AC50 in test [18] was 128 nM (active).

Regarding `CCCc1ccccc1`, the molecule was classed as inactive in test [1], in test [2], in test [4], in [5], in [6] and in test [7]. For the same molecule, the molecule was classed as inactive in test [8], in test [9] and in [10].

With `COS(C)(=O)=O`, the molecule was classed as inactive in [1], in [2], in test [3], in [4], in test [5] and in test [6]. The call in [7], in test [8], in test [9] and in test [10] was inactive.

Regarding `CC(C)CC(C)O` (stereo not given), the call in test [1], in test [2], in [3], in test [4], in [5] and in test [6] was inactive. The result in test [7], in [9] and in [10] was inactive. Further, the AC50 in test [8] was 50 µM (active).

On to `CCCCN1C(=O)[C@@H]([C@H](O)C2CCCCC2)NC(=O)C12CCN(Cc1ccc(Oc3ccc(C(=O)O)cc3)cc1)CC2`, for which the molecule was classed as inactive in test [1] and in [4]. In addition, the AC50 in test [2] was 1.32 µM (active); in test [5], 50 µM (active); in test [6] it was 2.04 µM (active); in test [7] it was 3.54 µM (active); in test [8] it was 2.16 µM (active); in [9], 2.28 µM (active). Moreover, in test [10], the AC50 was 6.4 µM (active).
